These results are taken from publication PMC13541613, “GHT-SELEX demonstrates unexpectedly high intrinsic sequence specificity and complex DNA binding of many human transcription factors”.

The target in the test is ZNF721 DBD2 (Homo sapiens, UniProt Q8TF20-2 395-923). Description: HT-SELEX; 20 mM HEPES pH 7, 140 mM KCl, 5 mM NaCl, 1 mM K2HPO4, 2 mM MgSO4, 100 uM EGTA, ZnSO4, 0.1% Tween20; room temperature, 1 h; high values mean tight binding. As to conditions: protein: ivt; tags: eGFP (N-terminal); dsDNA, one strand shown. In outline: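 Bead-immobilised tagged transcription factor (full-length or DNA-binding-domain fragment), made in HEK293 lysate or cell-free extract, was incubated with a randomized 40-base DNA library. Binding was for 1 h at room temperature in HEPES/KCl low-stringency buffer with Tween20. After washing and heat elution, bound DNA was PCR-amplified over successive cycles and Illumina-sequenced (~3 million 60 bp reads per sample). Binding signal is a relative k-mer count in selected reads; higher means tighter binding.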
Sequence of ZNF721 DBD2 (Q8TF20 383-911): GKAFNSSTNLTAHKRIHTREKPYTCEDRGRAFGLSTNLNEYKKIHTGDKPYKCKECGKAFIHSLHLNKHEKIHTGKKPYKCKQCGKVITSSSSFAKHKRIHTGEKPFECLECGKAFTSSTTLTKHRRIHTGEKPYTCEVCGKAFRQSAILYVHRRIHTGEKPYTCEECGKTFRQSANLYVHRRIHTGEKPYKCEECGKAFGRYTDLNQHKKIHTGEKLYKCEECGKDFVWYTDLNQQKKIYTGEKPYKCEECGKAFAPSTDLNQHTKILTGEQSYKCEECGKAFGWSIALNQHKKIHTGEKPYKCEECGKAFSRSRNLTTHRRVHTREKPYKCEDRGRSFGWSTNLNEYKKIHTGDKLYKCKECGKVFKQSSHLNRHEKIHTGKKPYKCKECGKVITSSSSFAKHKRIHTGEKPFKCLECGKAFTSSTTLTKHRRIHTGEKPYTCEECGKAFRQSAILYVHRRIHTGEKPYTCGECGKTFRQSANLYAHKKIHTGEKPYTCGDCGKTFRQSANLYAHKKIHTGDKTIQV
Consider TAAAAAAGCA, for which the binding signal turned out to be 0.114 relative 10-mer count. The sequence CCCACGACCC showed a binding signal of 0.0018 relative 10-mer count.

In the case of CCGCCCACCC, the binding signal was determined as 0.0018 relative 10-mer count. To CTCCTCCCCC belongs 0.00216 relative 10-mer count. To CACACCCCAC belongs 0.00419 relative 10-mer count; to CCCCCCCCAA, 0.00288 relative 10-mer count; to CAGAAAAAAG, 0.0475 relative 10-mer count.

Sequence CCCCGACCAC displayed a binding signal of 0.00395 relative 10-mer count. The figure for CCCCCACCCC is 0.00276 relative 10-mer count; for CACCACCACC it is 0.0109 relative 10-mer count. To AAACAGCGTA belongs 0.468 relative 10-mer count.

In the case of CCCCAACACC, the binding signal was determined as 0.00324 relative 10-mer count. The figure for AGGTGGTGGG is 0.00587 relative 10-mer count. Sequence AAAAAAGAGT yielded a binding signal of 0.0674 relative 10-mer count. The figure for CCCTCCCCCC is 0.00515 relative 10-mer count.

For the sequence GTGGTGGGGA, the binding signal was found to be 0.00443 relative 10-mer count. The figure for GGGAGGGGGA is 0.00395 relative 10-mer count; for AACAGCATGA it is 0.308 relative 10-mer count. To CCCTCTCCCC belongs 0.00228 relative 10-mer count. To AAAAAAAGGT belongs 0.0857 relative 10-mer count; to AAAAAAAGAG, 0.0578 relative 10-mer count.

CCAACCACCC registered a binding signal of 0.00312 relative 10-mer count. The figure for CACCATCCCC is 0.003 relative 10-mer count. As to CCCGCCGCCC, the binding signal turned out to be 0.00192 relative 10-mer count. To ACCCACCCCG belongs 0.00264 relative 10-mer count; to AAAAAAAGCG, 0.0422 relative 10-mer count; to CCCAAAAAAA, 0.0681 relative 10-mer count. Take CCCCCGACCC: the binding signal came to 0.0018 relative 10-mer count. ACCCACCACC displayed a binding signal of 0.00791 relative 10-mer count. The figure for CCGCCCCCTC is 0.00324 relative 10-mer count; for AAAGCAGGGT it is 0.337 relative 10-mer count.

For ACCACCCACC, the binding signal came to 0.00875 relative 10-mer count.

For the sequence ACCCCCTCCC, the binding signal was determined as 0.00503 relative 10-mer count. To ACCACCCCCC belongs 0.00288 relative 10-mer count.

In turn, ACGAAAAAAG displayed a binding signal of 0.0417 relative 10-mer count. In the case of CCAAAAAAAG, the binding signal turned out to be 0.0564 relative 10-mer count. To AAAAAAAGCA belongs 0.246 relative 10-mer count. The figure for CACCGCCACC is 0.00384 relative 10-mer count. GCCACCCACC had a binding signal of 0.00312 relative 10-mer count. To CGCTTCTTTC belongs 0.0018 relative 10-mer count.
